# Values joined by “and” are separate entries in the source; they are usually repeats but may differ in a detail not shown here. Equal entries are not always repeated. The whole screen tested about 1,300 compounds, of which about 420 (32%) were called active. Inconclusive results (about 32%) are left out. This is one part of the list. Unmarked numbers belong to inactive results. Calls come from the whole dose curve; as a rule, active = well fitted inhibition curve with a large enough effect; inconclusive = small, poorly fitted or top-dose-only effect; inactive = no such curve, though single readings can be large or run the other way.
# Target: C-terminal-binding protein 1 (Homo sapiens) (UniProt Q13363)
# Test: qHTS for Inhibitors of the Phosphatase Activity of Eya2: Carboxyl-terminal binding protein (CtBP) Counterscreen for Cherry-picked Compounds; note: nearly all actives have a fitted effect of over 65% in size
# Conditions: purified protein-protein binding, AlphaScreen, 3 h; series mostly up to 46.1 µM; activity change, negative = inhibition: at the top concentration
# Method in brief: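 AlphaScreen using 25 nM GST-E1A with 25 nM CtBP-6xHIS; compounds at 2.5 nM–46 uM final, 2 h at room temperature, then donor/acceptor beads (20 ug/mL) for 1 h in the dark. Signal normalized to E1A peptide inhibitor (maximum inhibition) and DMSO.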
# % is set by controls: 0 for no effect and ±100 for the full control effect; potency is the fitted concentration of half-maximal effect.
SMILES,"activity change, negative = inhibition",Potency
O=C(NC1CC1)c1ccc2nc(-c3ccco3)c(-c3ccco3)nc2c1,,8.49 µM (active)
CNc1nc(-c2ccc3c(c2)CCN3C(=O)c2cccc(F)c2)cs1,-25.3%,
O=C(CSc1nnc2c3ccccc3c3ccccc3c2n1)Nc1ccccc1F,,12 µM (active)
CC(=O)Oc1cccc2c1C(=O)c1c(OC(C)=O)cc(C(=O)O)cc1C2=O,,12 µM (active)
Cc1cc(NS(=O)(=O)c2ccc(NC(=O)c3cnc(Cl)c(Cl)c3)cc2)nc(C)n1,,1.69 µM (active)
O=C(Nc1ccc(S(=O)(=O)Nc2cnc3ccccc3n2)cc1)c1ccc(Cl)c([N+](=O)[O-])c1,,2.13 µM (active)
CC1=C(/C=C/C(C)=C/C=C/C(C)=C/C(=O)Nc2ccc(O)cc2)C(C)(C)CCC1,-22%,
COc1ccc(-c2nc(N)ncc2-c2csc(C)n2)c(O)c1,-15.6%,
CCOc1ccc(Nc2nc(N)nc(CN(C)C3CCCCC3)n2)cc1,-16.8%,
CC1=C/C(=C\c2ccc(N(C)C)cc2)c2ccccc21,,7.57 µM (active)
O=C(COC(=O)c1cc(-c2cccnc2)nc2ccccc12)Nc1ccc(F)cc1F,-12.7%,
CN(C)Cc1ccccc1Sc1cccc2ccccc12,-22.5%,
COc1cc(NC(=O)CN2C(=O)CSc3ccc(S(=O)(=O)N4CCCC4)cc32)cc(OC)c1,-78.4%,
CCOC(=O)N1CCN(S(=O)(=O)c2ccc(C(=O)NNc3nc4c(C)cc(C)cc4s3)cc2)CC1,-22.9%,
CCC(=O)NC(=S)Nc1ccc(NC(=O)COc2ccc([N+](=O)[O-])cc2)cc1,-0.724%,
Cc1nn2c(c1-c1ccccc1)NC1=C(C(=O)CCC1)C2c1ccccc1 (centres undefined),3.34%,
O=C(Oc1cncc(Cl)c1)c1sccc1Cl,-9.79%,
O=C(CC(=O)c1c(F)cccc1Cl)c1ccccc1O,-17.1%,
COc1cccc(C2c3[nH]c4ccccc4c3CCN2Cc2cnn(C)c2)c1 (centres undefined),-26.5%,
O=S(=O)(Nc1cccc(-c2cn3cccnc3n2)c1)c1ccccc1,,4.26 µM (active)
COc1cc(C(C(=O)NC2CCCCC2)N(C(=O)Cc2c[nH]c3ccccc23)c2ccc(C)cc2)cc(OC)c1OC (centres undefined),-17%,
Cc1cccc(NC(=S)NC(=O)c2ccco2)n1,,10.7 µM (active)
COc1ccc(NC(=O)CSc2ccc(-c3ccccn3)nn2)cc1OC,,3.79 µM (active)
Oc1ccccc1C=NC1CCCCC1N=Cc1ccccc1O (centres undefined),,15.1 µM (active)
CCC(C)c1ccc2oc(-c3ccc(NC(=O)c4ncn[nH]4)cc3)nc2c1 (centres undefined),,13.5 µM (active)

SMILES,"activity change, negative = inhibition",Potency
COc1cc(OC)c(OC)cc1/C=C1\C=Cc2ccccc21,,12 µM (active)
CC(=O)Oc1ccc2nonc2c1OC(C)=O,-6.3%,
CC1(C)CC(=O)C(C2C3=C(CC(C)(C)CC3=O)Oc3c(Br)cc(Br)cc32)=C(O)C1 (centres undefined),,4.78 µM (active)
O=C(NCCC1=CCCCC1)c1[nH]c(C(F)(F)F)nc1-c1ccccc1,-26.7%,
N#C/C(=C\c1ccc(OC(=O)c2ccc(Cl)s2)cc1)c1nc2ccccc2[nH]1,8.82%,
CCN(Cc1cccc(S(=O)(=O)O)c1)c1ccc(C(=C2C=CC(=[N+](CC)Cc3cccc(S(=O)(=O)O)c3)C=C2)c2ccccc2S(=O)(=O)[O-])cc1,,12 µM (active)
Cn1c(=O)c(N)c2c3c(c(Br)ccc31)C(=O)c1ccccc1-2,,9.53 µM (active)
O=C(CSc1ccc(-c2ccccn2)nn1)Nc1cccc(F)c1,-77.5%,
Cc1csc(NC(=O)c2cc(=O)[nH]c3ccccc23)n1,,19 µM (active)
CC(C)c1ccc2oc(-c3ccc(NC(=O)c4ncn[nH]4)cc3)nc2c1,,12 µM (active)
O=C(NC(=S)Nc1ccccc1N1CCCCC1)c1ccco1,-23%,
Cc1cccc(S(=O)(=O)C(C#N)c2nc3ccccc3nc2N2CCOCC2)c1 (centres undefined),-9.38%,
O=C(/C=C/c1ccco1)Nc1ccccc1N1CCCC1,-24.3%,
CC1CCCCC1NC(=O)COC(=O)c1c2c(nc3ccccc13)/C(=C\c1ccco1)CC2 (centres undefined),-25.9%,
O=C(Nc1nc(-c2ccc(S(=O)(=O)N3CCOCC3)cc2)cs1)c1ccccc1,,6.75 µM (active) and 7.57 µM (active)
O=C(COc1ccccc1/C=C1/NC(=O)NC1=O)Nc1ccccc1,-22%,
CC(=O)Nc1ccc(S(=O)(=O)NC2=C(N3CCN(Cc4ccccc4)CC3)C(=O)c3ccccc3C2=O)cc1,,16.9 µM (active)
CC(C)S(=O)(=O)c1cnc(-c2ccccn2)nc1N,,13.5 µM (active)
Cn1cc(SCC(=O)Nc2ccc3c(c2)OCCO3)c2ccccc21,-8.28%,
CC(C)CCNC(=O)c1onc(CSc2ccncc2)c1C(=O)NCCC(C)C,10.2%,
Cc1cccn2c(=O)c3cc(S(=O)(=O)c4ccc(F)cc4)c(=N)n(Cc4ccco4)c3nc12,2.11%,
Cc1ccc(NC(=O)COc2ccc(S(=O)(=O)N3CCOCC3)cc2)cc1,1.7%,
N#Cc1ccc(C(=O)N2CCC3CC2c2cc(-c4ccccc4)ccc23)cc1 (centres undefined),-9.92%,
CCCCC1=CC2=C(c3ccco3)C(=O)C(C)(OC(=O)c3ccc(OC)cc3)C(=O)C2=CN1CCc1ccccn1 (centres undefined),-24.5%,
